ERK EGF inh: blocks ERK signaling stimulated by EGF | HEK293-V1b, EGF-stimulated phospho-ERK AlphaScreen | Potency, µM (titrated, usually from 11.5 µM), usual class: inhibitors | actives 0.41% (n = 130,000) | AID 1454; active = well fitted inhibition curve with a large enough effect; also: nearly all actives have a fitted effect of over 55% in size
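In this qHTS, HEK293 cells with stable type-1 vasopressin (V1b) receptor were exposed to compound at 37C for 30 min, stimulated 5 min with EGF at 25 nM, lysed, and probed for phospho-ERK by AlphaScreen.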
A number is an active result; n = inactive. The full list was thinned out, with hits kept by preference.

SMILES	ERK EGF inh
Cc1ccccc1OCC(O)Cn1c(=N)n(Cc2ccccc2)c2ccccc21 (stereo unspecified)	31.6µM
O=C(c1cccc(F)c1)N1CCC2(CCCN(Cc3nccs3)C2)CC1	n
OC(CN1CCNCC1)Cn1c2ccc(Br)cc2c2cc(Br)ccc21 (stereo unspecified)	28.2µM
CC(C1CCCC(=O)C1)[N+](=O)[O-] (stereo unspecified)	n
CC1(C)C[C@](C)(C(=O)c2ccccc2)C=C1c1ccccc1	n
COc1ccc([C@@H]2OC2(C(N)=O)C(N)=O)cc1	n
CCCCCCCCCCCCCCCCOC[C@H](COP(=O)([O-])OCC[N+](C)(C)C)OC(=O)NC	n
CCN(CC)Cc1ccc(NC(=O)c2sc3cc(Cl)ccc3c2Cl)cc1	28.2µM
COc1ccc(C2C(C#N)=C(N)Nc3nc4ccccc4n32)cc1 (stereo unspecified)	n
COC(=O)[C@@]1(C)CCC[C@@]2(C)c3ccc(O)c(C(C)C)c3CCC21 (stereo partly specified)	22.4µM
c1coc(CN(Cc2ccco2)c2ncnc3c2oc2ccccc23)c1	17.8µM
N#CC(C#N)=C(Nc1ccccc1)c1ccccc1	n
O=C(Nc1ccc(N2CCN(c3ncccc3C(F)(F)F)CC2)nc1)c1cccs1	14.1µM
COc1cccc(Nc2nc3ccc(OC)cc3s2)c1	n
CCc1cc[n+](C2=C([O-])c3ccccc3C(=O)/C2=N\S(=O)(=O)c2cccs2)cc1	n
COC(=O)N1[C@H]2CC[C@@]3(C)CC(=O)C[C@]1(C)C3c1ccccc12	n
NC(N)=NC(N)=Nc1cccc2ccccc12	n
CN(C)CCCNc1ncnc2scc(-c3ccccc3)c12	n
CCCCC/C=C\C/C=C\C/C=C\CCCCC(=O)NCCCC(=O)O	n
COc1ccccc1S(=O)(=O)c1ccccc1[N+](=O)[O-]	n
O=C(Oc1ccc(Nc2ncnc3ccccc23)cc1)c1cccnc1	28.2µM
COc1ccc2nc(N=NC3=C(O)CC(C)(C)CC3=O)sc2c1	n
COc1ccc2nc(N=Nc3ccc(O)c4ccccc34)sc2c1	7.08µM
O=C(O)C1Cc2c([nH]c3ccccc23)C(c2coc3ccccc3c2=O)N1 (stereo unspecified)	n
Nc1nc(-c2ccc(Cl)c(Cl)c2)c(-c2ccncc2)s1	n
SMILES	ERK EGF inh
CCc1cc2c(=O)c(-c3ccc4c(c3)OCCO4)coc2cc1OS(C)(=O)=O	n
Cc1sc2ncnc(N)c2c1C	n
CC(C)c1c(O)ccc2c1CCC1[C@@](C)(CO)CCC[C@@]21C (stereo partly specified)	n
CC(=O)Nc1ccc(NC2=C(Cl)C(=O)c3ccccc3C2=O)cc1	n
Cc1nc(Nc2ccc(C(=O)O)cc2)nc(Nc2ccc(C(=O)O)cc2)c1[N+](=O)[O-]	n
Cc1nn(CC(=O)NCCc2ccccc2)c(C)c1[N+](=O)[O-]	n
CC1=C(C(=O)OCc2ccccc2)C(C2CCCCC2)NC(=O)N1CCCCCC(=O)O (stereo unspecified)	n
COc1ccccc1CN1CCCC2(CCN(C(=O)c3c(C)noc3C)CC2)C1	n
CC1CC1C(=O)OCC(=O)Nc1ccccc1Oc1ccccc1 (stereo unspecified)	n
CC(=O)c1cccc(NC(=O)c2csc3c2CCCCC3)c1	n
O=C(Nc1ccc(N2CCN(c3ccc(C(F)(F)F)cn3)CC2)nc1)c1cccs1	n
COc1ccc(-n2c(=O)c(-c3ccc(Cl)cc3)nc3cnc(N4CCOCC4)nc32)cc1	n
CCNc1ncc2nc(CCc3ccccc3)c(=O)n(C)c2n1	n
Cc1ccnc(NC(=O)c2sc3cc(Cl)ccc3c2Cl)c1	n
CC1CC1C(=O)OCC(=O)Nc1ccc(N=Nc2ccccc2)cc1 (stereo unspecified)	20µM
O=C1C(Cl)=C(Nc2ccc3cn[nH]c3c2)C(=O)c2ccccc21	15.8µM
CSC(SC)=C(C#N)C(=O)c1ccccc1	25.1µM
CC(=O)Oc1ccc2c(c1C(C)C)CCC1C(C)(C)CCC[C@@]21C (stereo partly specified)	n
CC(=O)OCCC(C)CCC=C(C)C (stereo unspecified)	n
COc1ccc2c(c1)O[C@H](c1ccc3c(c1)OCO3)[C@@H](OC(=O)Nc1ccc(OC(F)F)cc1)C2=O	n
CCC1=NN2C(=N)/C(=C\c3cccn3-c3ccc(Cl)cc3)C(=O)N=C2S1	n
O=c1c(-c2cc(O)c(O)c(O)c2)coc2cc(O)c(O)c(O)c12	n
Cc1ccc2c(Cl)c(C(=O)Nc3ccc4c(c3)OCO4)sc2c1	n
CCN(CC)CCn1c(=N)n(CC(O)COc2ccccc2)c2ccccc21 (stereo unspecified)	n
CCCn1c(C)nc2c(NCCN3CCCC3)nc(C)nc21	n
SMILES	ERK EGF inh
CCCn1c(C)cc(C(=O)CSc2nc3ccccc3c(=O)n2Cc2ccco2)c1C	n
Cc1ccccc1S(=O)(=O)Nc1ncnc2scc(-c3ccccc3)c12	n
CC1(C)OC2CC3C4CC(F)C5=CC(=O)C=C[C@@]5(C)[C@@]4(F)C(O)C[C@@]3(C)[C@]2(C(=O)CO)O1 (stereo partly specified)	n
CC(C)=CCc1c(O)cc2occ(-c3ccc4c(c3)OCO4)c(=O)c2c1O	22.4µM
CCOC(=O)c1ccc(Nc2ncnc3ccccc23)cc1	n
CC(=O)OC1CCC2(C)C(=CC=C3C2CCC2(C)C3CCC2C(C)/C=C/C(C)C(C)C)C1(C)C (stereo unspecified)	n
COC(=O)[C@H](Cc1ccccc1)NC(=O)O[C@H]1C(=O)c2cc(OC)ccc2O[C@@H]1c1ccc(OC)c(Br)c1	n
COc1ccc(-c2nc(-c3ccccc3)c(NC(C)C)o2)cc1	n
CCSC1=NSC2=NC(=O)/C(=C\c3coc4ccccc4c3=O)C(=N)N12	31.6µM
CCCC(=O)OCC(=O)Nc1ccc(N=Nc2ccccc2)cc1	n
CCC(=O)Nc1ccc(Nc2nc(C)c([N+](=O)[O-])c(Nc3ccc(NC(=O)CC)cc3)n2)cc1	n
COC(=O)[C@H](COC(C)(C)C)NC(=O)O[C@@H]1C(=O)c2cc(OC)ccc2O[C@H]1c1cccc(OC)c1	n
CN1CCN(CC(O)COCCOc2ccc(Br)cc2)CC1 (stereo unspecified)	n
COC(=O)[C@H]1O[C@@H](c2cc(OC)c(C)c(OC)c2O)[C@H](C)[C@@H](O)[C@H]1C	n
Cc1sc2ncnc(Nc3ccc(O)cc3)c2c1C	28.2µM
CCCCC/C=C\C/C=C\C/C=C\CCCCCCC(=O)NCCc1ccc(O)c(O)c1	n
COC(=O)c1sccc1NC(=O)Nc1cccc(C(C)=O)c1	n
CC(C)[C@@H](CC(=O)N[C@@H]1CCNC[C@H]1C(=O)N[C@H](CC(=O)N[C@@H](CCC(=O)O)CC(=O)O)Cc1c[nH]c2ccccc12)NC(=O)C[C@H](CO)NC(=O)[C@@H]1CNCC[C@H]1N	n
COc1cccc([C@@H]2Oc3ccc(OC)cc3C[C@H]2OC(=O)NCc2ccco2)c1	n
CC(C)=CC1C(CO)C1(C)C (stereo unspecified)	n
COc1ccccc1CN1CCCC2(CCN(C(=O)c3ccncc3)CC2)C1	n
COc1cc(/C=C2/C(=O)c3cccc([N+](=O)[O-])c3C2=O)c(Br)cc1O	28.2µM
O=C1C=C(Nc2ccccc2)c2ccccc2C1=O	n
COCC(=O)C(C(=O)OC)[C@H](CCc1ccccc1)NC(=O)OC (stereo partly specified)	n
O=C(NCC1CCCCC1)c1nnc(C(=O)NCC2CCCCC2)c2c1[nH]c1ccccc12	n
CNc1ccccc1C(=O)N1CCc2c([nH]c3ccccc23)C1=O	n
